Test results: PubChem BioAssay AID1224921 (Broad Institute, 2016)
Screen size: about 1,400 compounds; about 350 (25%) were called active. Roughly 2% stayed inconclusive and do not appear here. The rule behind the calls is not given here. Not all results are given here. Potency and affinity values are given separately.

Test: inhibitors of Clostridioides difficile proliferation – 4-point retest, confirmation (AID 1224921);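 note: plate controls were DMSO wells for no effect and levofloxacin 16 µg/mL wells for full effect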
Conditions: Clostridioides difficile clinical isolate growth, OD600, 24 h, active compounds read low; at 30 µM unless noted

Max activity, inactive:
C[C@@H]1CN([C@H](C)CO)C(=O)c2cccc(NS(C)(=O)=O)c2O[C@H]1CN(C)Cc1ccccc1 32.7%
CO[C@@H]1CN(C)C(=O)c2cc(NC(=O)c3ccccc3)ccc2OC[C@H](C)N(CC2CC2)C[C@@H]1C 19.6%
COc1cccc(C(=O)Nc2ccc3c(c2)OC[C@@H](C)N(C(=O)C2CCCC2)C[C@H](C)[C@H](OC)CN(C)C3=O)c1 7.82%
CCCC(=O)Nc1ccc2c(c1)C(=O)N(C)C[C@@H](OC)[C@@H](C)CN(Cc1ccccc1)[C@@H](C)CO2 9.16%
CCCNC(=O)N(C)C[C@@H]1Oc2cc(C#Cc3cccc(F)c3)ccc2S(=O)(=O)N([C@H](C)CO)C[C@H]1C 64.3%
O=C(Nc1cc(F)ccc1F)N[C@H]1CC[C@@H](CC(=O)N2CCc3ccccc3C2)O[C@@H]1CO 31.4%
CO[C@H]1CN(C)C(=O)c2cc(NS(=O)(=O)c3cccc(F)c3)ccc2OC[C@H](C)N(Cc2cc(F)ccc2F)C[C@@H]1C -7.26% [at 8 µM]
CCCN1C[C@@H](C)[C@H](OC)CN(C)C(=O)c2cc(NC(=O)CC)ccc2OC[C@@H]1C -10.1%
COc1ccc(NC(=O)Nc2ccc3c(c2)[C@H]2C[C@H](CC(=O)NCc4ccccc4F)O[C@@H](CO)[C@H]2O3)cc1 -14.5% [at 8 µM]
C[C@H]1CN([C@@H](C)CO)C(=O)c2cccc(NC(=O)NC3CCCCC3)c2O[C@H]1CN(C)C(=O)Nc1ccc(C(F)(F)F)cc1 17.7% [at 7.5 µM]
CO[C@@H]1CN(C)C(=O)c2ccc(NC(=O)C3CC3)cc2OC[C@H](C)N(Cc2cncnc2)C[C@@H]1C -6.19% [at 1.95 µM]
CO[C@H]1CN(C)C(=O)c2ccc(NC(=O)C3CC3)cc2OC[C@H](C)N(Cc2cncnc2)C[C@@H]1C -11.8%
CO[C@H]1CN(C)C(=O)c2ccc(NC(C)=O)cc2OC[C@@H](C)N(Cc2cc(F)ccc2F)C[C@H]1C -8.57% [at 1.95 µM]
CCCNC(=O)Nc1ccc2c(c1)OC[C@@H](C)N(Cc1ccccc1)C[C@H](C)[C@H](OC)CN(C)C2=O 33.5%
CCS(=O)(=O)Nc1ccc2c(c1)C(=O)N(C)C[C@H](OC)[C@H](C)CN(CC1CCCC1)[C@H](C)CO2 -9.54% [at 1.95 µM]
C[C@@H]1CN([C@H](C)CO)C(=O)Cc2cc(NC(=O)Nc3cccc4ccccc34)ccc2O[C@H]1CN(C)Cc1ccccc1 31.3% [at 8 µM]
C[C@H](CO)N1C[C@H](C)[C@@H](CN(C)Cc2ccccc2)Oc2ccc(NC(=O)Nc3cccc4ccccc34)cc2CC1=O 21.6%
C[C@@H]1CN([C@@H](C)CO)C(=O)Cc2cc(NC(=O)CCCN(C)C)ccc2O[C@H]1CN(C)Cc1ccc(Oc2ccccc2)cc1 12.2% [at 8 µM]
CC(C)NC(=O)Nc1ccc2c(c1)CC(=O)N([C@@H](C)CO)C[C@@H](C)[C@@H](CN(C)Cc1ccc(-c3ccccc3)cc1)O2 42.2%
C[C@@H]1CN([C@@H](C)CO)C(=O)Cc2cc(NC(=O)Nc3cccc4ccccc34)ccc2O[C@H]1CN(C)Cc1ccccc1 34.5%
C[C@@H]1CN([C@@H](C)CO)C(=O)Cc2cc(NC(=O)Nc3ccc(C(F)(F)F)cc3)ccc2O[C@@H]1CN(C)Cc1ccccc1 36.8% [at 35 µM]
CCCN(C)C[C@H]1Oc2cc(C#CCC3CCCC3)ccc2S(=O)(=O)N([C@@H](C)CO)C[C@H]1C 28.1% [at 8 µM]
CCCN1C[C@H](C)[C@@H](OC)CN(C)C(=O)c2ccc(NC(=O)c3ccc(F)cc3)cc2OC[C@@H]1C -10.8% [at 1.95 µM]
CO[C@@H]1CN(C)C(=O)c2cc(NC(C)=O)ccc2OC[C@@H](C)N(Cc2nccs2)C[C@@H]1C 17.3%
O=C(C[C@@H]1C[C@H]2c3cc(NC(=O)NC4CCCC4)ccc3O[C@H]2[C@@H](CO)O1)NCc1ccccc1F -6.86% [at 1.95 µM]
CO[C@H]1CN(C)C(=O)c2ccc(NC(C)=O)cc2OC[C@H](C)N(C(=O)c2ccccc2F)C[C@@H]1C -11.1% [at 0.5 µM]
C[C@@H]1CN([C@H](C)CO)S(=O)(=O)c2ccc(/C=C/c3ccccc3)cc2O[C@@H]1CN(C)C(=O)Nc1cc(F)ccc1F 35.6%
CO[C@H]1CN(C)C(=O)c2cc(NC(=O)C3CCC3)ccc2OC[C@@H](C)N(Cc2ccc(F)cc2)C[C@@H]1C 29.4%
CCC(=O)N1C[C@@H](C)[C@H](OC)CN(C)C(=O)c2ccc(NC(=O)c3cc(C)on3)cc2OC[C@@H]1C -1.88% [at 1.95 µM]
C[C@@H](NC(=O)C[C@H]1C=C[C@@H](NC(=O)CN2CCOCC2)[C@H](CO)O1)c1ccccc1 -14.1% [at 8 µM]
CCC(=O)Nc1ccc2c(c1)C(=O)N(C)C[C@H](OC)[C@H](C)CN(C(=O)CN1CCOCC1)[C@@H](C)CO2 -5.93% [at 8 µM]
COc1cccc(NC(=O)N[C@H]2C=C[C@H](CC(=O)NCc3ccncn3)O[C@@H]2CO)c1 -9.51% [at 0.5 µM]
CCCC#Cc1ccc2c(c1)O[C@@H](CN(C)Cc1ccncc1)[C@@H](C)CN([C@H](C)CO)S2(=O)=O 33.3%
CO[C@H]1CN(C)C(=O)c2cc(NC(C)=O)ccc2OC[C@@H](C)N(CC2CCCCC2)C[C@H]1C -7.37% [at 1.95 µM]
O=C(N[C@H]1C=C[C@@H](CC(=O)N2CCc3ccccc3C2)O[C@H]1CO)C1CC1 -11.9% [at 1.95 µM]
Cc1ccc(-c2ccc3c(c2)O[C@H](CN(C)C(=O)NC(C)C)[C@H](C)CN([C@@H](C)CO)S3(=O)=O)cc1 20.5%
Cc1ccc(-c2ccc3c(c2)O[C@H](CN(C)Cc2ccncc2)[C@@H](C)CN([C@@H](C)CO)S3(=O)=O)cc1 32.6%
